Laboratory results from PubChem BioAssay (NCATS).
Inconclusive results are not listed. Entries that show only a call come without a potency. The source made the active and inactive calls. The call rests on the fitted dose curve; in most records, active means well fitted inhibition curve with a large enough effect; inconclusive means small, poorly fitted or top-dose-only effect, or effect the other way; inactive means flat fitted curve, though single readings scatter.

Target: ATP-dependent 6-phosphofructokinase (Trypanosoma brucei brucei) (UniProt O15648)
Assay: qHTS Assay to Find Inhibitors of T. brucei phosphofructokinase: hit validation (AID 492961)
Outline: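 In this biochemical qHTS validation, titrated compounds were tested against 1.25 nM PFK with 0.1 mM ATP and 0.5 mM F6P. Percent activity came from controls lacking or containing enzyme.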
Potency means the concentration at half of the fitted maximal effect.

Chain of ATP-dependent 6-phosphofructokinase (Trypanosoma brucei brucei) (O15648 whole entry, looked up): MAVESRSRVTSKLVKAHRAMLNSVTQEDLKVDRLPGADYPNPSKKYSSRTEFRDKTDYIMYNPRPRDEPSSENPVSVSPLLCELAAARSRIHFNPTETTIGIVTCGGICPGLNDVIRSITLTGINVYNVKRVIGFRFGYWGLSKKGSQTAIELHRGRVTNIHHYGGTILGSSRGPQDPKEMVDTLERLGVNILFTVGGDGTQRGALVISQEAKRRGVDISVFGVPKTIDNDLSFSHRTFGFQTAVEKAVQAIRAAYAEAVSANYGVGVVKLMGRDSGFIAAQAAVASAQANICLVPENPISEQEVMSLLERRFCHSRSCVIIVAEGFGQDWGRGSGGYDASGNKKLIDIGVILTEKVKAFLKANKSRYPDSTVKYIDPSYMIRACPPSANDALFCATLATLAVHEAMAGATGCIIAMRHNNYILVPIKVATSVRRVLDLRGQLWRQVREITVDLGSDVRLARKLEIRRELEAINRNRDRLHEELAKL

Compound	Potency
CO	inactive
CCC(C)[C@@H](N)C(=O)O (stereo partly drawn)	inactive
CC(C)Cc1ccc([C@@H](C)C(=O)NS(C)(=O)=O)cc1	inactive
FC(F)(F)C(F)(F)C(F)(F)C(F)(F)C(F)(F)C(F)(F)F	inactive
O=C(CCCN1CCN2CCCC2C1)c1ccc(F)cc1 (stereo not drawn)	inactive
CC/C=C\C/C=C\C/C=C\C/C=C\C/C=C\CCCC(=O)O	inactive
COC(=O)CC[C@H](N)C(=O)O	inactive
CC(C)C1=CC2=CC[C@@H]3[C@](C)(CCC[C@@]3(C)C(=O)O)[C@H]2CC1	inactive
Cc1ccccn1	inactive
C[C@H](CCC(=O)O)[C@H]1CC[C@H]2[C@@H]3CC[C@@H]4C[C@H](O)CC[C@]4(C)[C@H]3C[C@H](O)[C@]12C	inactive
O=C(OC1C[C@@H]2CC3C[C@H](C1)N2CC3=O)c1c[nH]c2ccccc12 (stereo partly drawn)	inactive
O=S(=O)(O)CCCS(=O)(=O)O	inactive
OB(O)O	inactive
Cc1cc(-c2ccc(N=Nc3c(S(=O)(=O)O)cc4cc(S(=O)(=O)O)cc(N)c4c3O)c(C)c2)ccc1N=Nc1c(S(=O)(=O)O)cc2cc(S(=O)(=O)O)cc(N)c2c1O	28.2 µM (active)
CCOc1ccc(NC(=S)Nc2ccc(OCC)cc2)cc1	inactive
[O]=[Bi][O]C(=O)[O][Bi]=[O]	inactive
O=C(O)/C=C/c1ccccc1	inactive
CC(C)=CCC/C(C)=C/CC/C(C)=C/CC/C=C(\C)CC/C=C(\C)CCC=C(C)C	inactive
COc1ccc(C[C@H](C)NC[C@@H](O)c2ccc(O)c(NC=O)c2)cc1	inactive
CCCc1nc(C(C)(C)O)c(C(=O)OCc2oc(=O)oc2C)n1Cc1ccc(-c2ccccc2-c2nn[nH]n2)cc1	inactive
CC(CCc1ccc(O)cc1)NCC(O)c1ccc(O)cc1 (stereo not drawn)	inactive
CC(=O)Oc1cccc(C(=O)O)c1OC(C)=O	inactive
Nc1ncnc2c1ncn2CCOCP(=O)(O)O	inactive
